RecA splice inh: Mtb RecA intein splicing inhibitors, primary screen, biochemical, fluorescence, HTS; AID 2221, 2009; 0.75% of 290,000 active; inhibition, % (no concentration beside the values); cell-free RecA intein splicing; Protein RecA (Mycobacterium tuberculosis (strain ATCC 25618 / H37Rv)), P9WHJ3; in the data active = inhibition above about 30%;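 note: 0% = vehicle wells and 100% = reference inhibitor control wells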
Target sequence (P9WHJ3 whole entry, looked up, canonical isoform): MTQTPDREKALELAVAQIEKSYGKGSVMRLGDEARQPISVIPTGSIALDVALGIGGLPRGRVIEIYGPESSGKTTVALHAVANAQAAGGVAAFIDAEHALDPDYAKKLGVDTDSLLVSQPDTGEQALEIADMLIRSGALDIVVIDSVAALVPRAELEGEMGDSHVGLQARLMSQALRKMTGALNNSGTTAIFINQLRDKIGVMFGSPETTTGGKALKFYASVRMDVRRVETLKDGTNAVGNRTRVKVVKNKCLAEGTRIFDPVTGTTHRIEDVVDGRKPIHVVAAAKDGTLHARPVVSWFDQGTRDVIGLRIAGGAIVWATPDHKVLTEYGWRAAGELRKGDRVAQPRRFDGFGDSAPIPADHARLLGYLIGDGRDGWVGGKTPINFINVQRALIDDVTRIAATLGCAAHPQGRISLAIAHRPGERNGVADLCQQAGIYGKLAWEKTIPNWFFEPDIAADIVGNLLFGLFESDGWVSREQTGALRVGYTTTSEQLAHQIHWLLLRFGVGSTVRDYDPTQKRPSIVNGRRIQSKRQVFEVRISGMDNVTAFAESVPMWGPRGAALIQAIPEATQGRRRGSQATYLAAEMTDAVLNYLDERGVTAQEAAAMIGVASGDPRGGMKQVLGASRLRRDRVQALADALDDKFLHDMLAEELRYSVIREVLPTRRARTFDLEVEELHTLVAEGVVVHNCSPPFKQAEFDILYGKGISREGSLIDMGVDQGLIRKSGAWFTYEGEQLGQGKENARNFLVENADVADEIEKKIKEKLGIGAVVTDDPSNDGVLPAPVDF
GDH-TPI counter: GDH-TPI coupling enzyme inhibitors, primary screen, artefact control for M. tuberculosis FBA inhibitor project, biochemical, absorbance, full deck; GDH-TPI coupled enzyme counterscreen, NADH absorbance; inhibition, % at 4.8 µM; 1.2% of 360,000 active; in the data active = inhibition above about 30%;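 note: 0% = DMSO wells and 100% = wells lacking the enzyme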
Rv3671c protease: Rv3671c serine protease inhibitors, primary screen, biochemical, fluorescence polarization, M. tuberculosis H37Rv | P9WHR9 | inhibition, % at 5.96 µM | 0.048% of 320,000 active | AID 2606, 2010; in the data active = inhibition above about 38%;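 note: extracellular domain of Rv3671c used as enzyme; 0% = enzyme with DMSO and 100% = no enzyme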
Mtb bLac sens: beta-lactam sensitization of Mtb H37Rv, H37Rv. 0.27% of 330,000 active. M. tuberculosis H37Rv growth with meropenem, percent inhibition. inhibition, % at 25 µM; call rule not given here;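 note: growth measured after seven days incubation then overnight dye step; 0% = bacteria only wells and 100% = bacteria with antibiotic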
Mtb UGM inh: M. tuberculosis UGM enzyme inhibitors, primary screen, biochemical, fluorescence polarization, single point; inhibition, % at 10 µM; AID 504406, 2011; purified UGM, fluorescence polarization probe displacement; 0.06% of 320,000 active; in the data active = inhibition above about 10%, passing the limit was not always enough
Mtb FBA inh: Mtb FBA enzyme inhibitors, primary screen, biochemical, fluorescence, strain H37Rv; inhibition, % at 1 µM; purified M. tuberculosis FBA, fluorescence read-out; 2.3% of 360,000 active; AID 588726, 2011; Fructose-bisphosphate aldolase (Mycobacterium tuberculosis (strain ATCC 25618 / H37Rv)), …; in the data active = inhibition above about 27%;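 note: 0% = vehicle and 100% = reference inhibitor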
Starred values were filed as active, the others as inactive; . = no result given; + = active, no number. In the library only some 4% were active in any assay of this set; here they are far more common.

SMILES	RecA splice inh	GDH-TPI counter	Rv3671c protease	Mtb bLac sens	Mtb UGM inh	Mtb FBA inh
c1ccc(-c2cc(-c3ccccc3)n3ncnc3n2)cc1	0.7	3.8	0.9	27.8	-1.1	23.2
Cc1nc(NS(=O)(=O)c2ccccc2)sc1C(=O)N/N=C/c1ccccc1	1.2	46.8*	0.5	17.6	1.8	4.5
CCc1cc[n+](C(C(=S)Nc2cccc(C)c2)=C([O-])c2ccc(C)c([N+](=O)[O-])c2)cc1	.	14.1	.	.	.	2.8
Cc1cc(NCCCn2ccnc2)n2c(nc3ccccc32)c1C#N	-47.1	9.1	-1.7	-10.6	4.6	70.3*
O=C(CCNc1ccc(Cc2ccncc2)cc1)c1cccc([N+](=O)[O-])c1	0.6	13.7	4.0	69.4	-0.4	2.0
O=C(O)CC1S/C(=N/N=C/c2ccc(-c3ccc(Cl)cc3[N+](=O)[O-])o2)NC1=O (stereo unspecified)	70.1*	32.5*	-23.3	4.6	5.2	-3.4
CCCCCCOC(=O)c1ccccc1NC(=O)/C=C/C(=O)O	66.9*	7.7	5.4	2.4	3.3	5.9
CCOC(=O)c1ccc(N2C(=O)C(O)=C(C(C)=O)C2c2ccc([N+](=O)[O-])cc2)cc1 (stereo unspecified)	0.7	31.8*	8.5	14.7	0.9	-2.6
Cc1cc(OCC(=O)NCC2CCC(C(=O)O)CC2)c2c(C)c(C)c(=O)oc2c1 (stereo unspecified)	4.9	5.9	4.6	-1.9	-2.7	21.1
O=C(CSc1nnc(-c2ccccc2O)o1)Oc1ccc(Br)cc1	3.3	3.6	4.4	-2.1	0.3	0.1
S=c1ncc2[nH]c(=S)[nH]c2[nH]1	.	35.7*	.	.	.	1.0
CCCCNc1c(-c2ccc(SC3CCCCC3)cc2)nc2ccccn12	-5.8	20.1	19.2	98.9	-1.7	50.1*
CC1=C(C(=O)N(C(C)C)C(C)C)CC(CC(=O)NC2CCCC2)C(=O)N1Cc1ccccc1 (stereo unspecified)	.	-8.2	.	.	.	2.4
CC(=O)c1ccc(N2CCN(S(=O)(=O)c3cn(C)c(C)n3)CC2)cc1	-2.2	16.3	1.7	-19.2	-3.3	0.1
Cc1oc2c(CN3CCCC3)c(O)ccc2c(=O)c1-c1ccccc1	-5.7	11.3	-1.6	4.6	3.0	118.3*
CC1CCCN(Cc2c(O)ccc3c(=O)c(-c4ccc(Cl)cc4)coc23)C1 (stereo unspecified)	-0.2	3.8	.	.	.	14.3
CN(CC(=O)Nc1ccccc1C(F)(F)F)C(=O)CN1C(=O)C2CCCCC2C1=O (stereo unspecified)	.	-13.7	0.7	-5.4	-0.5	-3.4
CC1(C)Cc2c(C#N)c(N)n(-c3ccccc3)c(=S)c2CO1	-0.3	-10.7	2.3	-5.4	0.6	6.0
COc1ccc(/C=N/NC(=O)c2ccncc2)cc1CSc1nc2ccccc2s1	19.0	30.9*	-178.1	98.1	0.1	2.2
COc1ccc(/C=N/Nc2nc(=O)[nH]nc2C)cc1[N+](=O)[O-]	.	37.9*	-11.8	4.8	4.5	0.6
CCC(CC)N1CCN(C(=O)c2cc(OC)c(OC)c(OC)c2)CC1	0.9	3.9	3.8	-3.7	-0.1	3.3
O=C(OCCN1C(=O)c2cccc3c(N4CCOCC4)ccc(c23)C1=O)c1ccccc1Cl	-336.8	-0.7	-42.0	-0.6	22.3*	1.2
Cc1cc(/C=C(\C#N)C(=O)OCC(=O)Nc2ccc(OC(F)F)cc2)c(C)n1CC(C)C	-5.9	30.9*	-80.9	1.1	-2.9	0.1
Cc1csc2ncc(C(=O)N3c4ccccc4CC3C)c(=O)n12 (stereo unspecified)	-6.5	41.6*	6.0	6.0	1.7	4.6
COc1ccc(CNC(=O)CS(=O)(=O)Cc2nc(-c3cccc(OC)c3)oc2C)cc1	-2.8	10.0	-5.0	6.6	-3.5	-2.0
Cc1cc(/C=C(\C#N)C(=O)OCC#N)c(C)n1CC(C)C	1.3	7.8	-5.8	9.4	0.1	1.0
CC(=O)N1CCC2(CC1)CC(=O)c1cc(Cl)ccc1O2	1.1	0.8	1.3	-4.7	-0.3	8.3
